# The whole screen tested about 310,000 compounds, of which about 2,200 (0.71%) showed an effect of 50% or more. The effect is printed as a negative number. The sample holds strong results, similar compounds and a random draw of the others, so the mix is not that of the screen.
# Molecular target: human ether-à-go-go-related gene (hERG) potassium channel (human, UniProt Q12809)
# Test: primary screen, population patch clamp on CHO cells stably expressing hERG; higher = less effect of the substance
# Chain of human ether-à-go-go-related gene (hERG) potassium channel (Q12809 whole entry, looked up): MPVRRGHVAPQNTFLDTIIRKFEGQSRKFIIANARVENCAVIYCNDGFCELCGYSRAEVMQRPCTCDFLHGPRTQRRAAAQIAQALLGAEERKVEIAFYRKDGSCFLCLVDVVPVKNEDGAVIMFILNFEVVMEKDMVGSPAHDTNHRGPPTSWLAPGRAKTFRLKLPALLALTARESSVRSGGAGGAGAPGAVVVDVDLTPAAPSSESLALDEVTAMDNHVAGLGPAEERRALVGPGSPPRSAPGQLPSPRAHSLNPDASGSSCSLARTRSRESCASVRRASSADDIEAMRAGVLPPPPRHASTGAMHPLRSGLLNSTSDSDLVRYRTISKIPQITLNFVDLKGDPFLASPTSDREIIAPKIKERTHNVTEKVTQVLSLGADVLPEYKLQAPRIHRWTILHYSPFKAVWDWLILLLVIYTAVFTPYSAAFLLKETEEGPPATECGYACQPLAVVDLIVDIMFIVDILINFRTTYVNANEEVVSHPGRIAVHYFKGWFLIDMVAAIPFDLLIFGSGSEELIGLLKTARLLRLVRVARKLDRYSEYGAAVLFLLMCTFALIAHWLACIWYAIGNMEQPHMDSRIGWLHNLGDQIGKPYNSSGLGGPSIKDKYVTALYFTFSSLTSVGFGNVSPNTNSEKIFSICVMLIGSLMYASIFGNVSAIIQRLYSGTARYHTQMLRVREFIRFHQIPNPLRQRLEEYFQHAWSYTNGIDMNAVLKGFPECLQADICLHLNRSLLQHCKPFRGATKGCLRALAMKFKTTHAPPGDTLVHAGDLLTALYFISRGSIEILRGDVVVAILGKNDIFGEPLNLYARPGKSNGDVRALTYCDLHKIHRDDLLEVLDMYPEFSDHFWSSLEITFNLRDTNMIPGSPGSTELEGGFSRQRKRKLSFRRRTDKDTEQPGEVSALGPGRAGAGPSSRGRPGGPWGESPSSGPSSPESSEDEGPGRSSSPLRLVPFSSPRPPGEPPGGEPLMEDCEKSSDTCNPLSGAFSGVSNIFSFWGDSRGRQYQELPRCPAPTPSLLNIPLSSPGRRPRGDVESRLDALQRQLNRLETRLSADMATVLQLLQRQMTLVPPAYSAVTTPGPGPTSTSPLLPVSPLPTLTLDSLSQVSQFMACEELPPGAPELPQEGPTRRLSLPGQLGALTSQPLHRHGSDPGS
row,Structure (SMILES),"hERG current change (%, negative = inhibition) at 1uM [%]"
1,Cc1ccc(S(=O)(=O)Nc2ccc3c(c2)nc(CN2CCCC2)n3C)cc1,-9.18
2,CC(Cc1ccc(Cl)cc1)N1CCC(n2nccc2NC(=O)C2CCCC2)CC1 (stereo not drawn),-67.5
3,CCN1CCc2nc3ccccc3c(C(=O)Nc3ccc(F)cc3)c2C1,-81.6
4,CC(C)(C)OC(=O)N1CCC(Cc2cc(-c3cccc(Br)c3)no2)(C(=O)O)CC1,-14
5,CC(C)C(NC(=S)NCc1ccccc1)C(=O)O (stereo not drawn),12.7
6,Cc1ccc(OCC(O)Cn2c(=N)n(CCN3CCOCC3)c3ccccc32)cc1.Cl (stereo not drawn),-9.7
7,COc1ccc(C(=O)c2c3ccc(C(F)(F)F)cc3[n+]([O-])n2CCC[NH3+])cc1.[Cl-],-63
8,O=C(CCc1nc(-c2ccccc2Cl)no1)NC1CCCC1,1.7
9,CCOc1ccccc1NC(=O)C(OC(=O)c1ccccc1)c1ccccc1 (stereo not drawn),32.8
10,OCCC1CN(CC(c2ccccc2)c2ccccc2)CCN1C1CCCC1 (stereo not drawn),-74.5
11,CCOC(=O)N1CCC(NC(=O)C2CCCN(Cc3nc(-c4cccc(Cl)c4)oc3C)C2)CC1 (stereo not drawn),-50.4
12,CN1CCCN(C(=O)c2ccc(Br)s2)CC1,1.6
13,Br.COC(=O)CN1C2=NCCCN2c2ccccc21,-3.47
14,O=C(CSc1nc(C(F)(F)F)cc(=O)[nH]1)N1CCCCCC1,5.27
15,CC1=C(C(=O)NC2CC(C)(C)Cc3c2cnn3-c2cccc(F)c2)OCCO1 (stereo not drawn),-3.59
16,CCCC(=O)Nc1ccccc1NC(=O)CN(C)S(=O)(=O)c1ccccc1,9.94
17,Cc1cc(SCC(=O)N/N=C/c2ccc(O)cc2O)c(C)cc1Br,8.67
18,O=C(NC1CCN(Cc2ccc(F)cc2)CC1)c1ccccc1,-15.9
19,COc1ccc(/C=C(/NC(=O)c2ccccc2)C(=O)NCCCn2ccnc2)cc1OC,15.3
20,OCC1(CCOc2ccccc2)CCN(Cc2ccncc2)CC1,-0.954
21,Clc1ccc(C[n+]2cc(-c3ccccc3)n3c2CCC3)cc1.[Cl-],7.34
22,COc1ccc(C2c3c(ccc4ccccc34)Oc3ncn4nc(Cc5ccc(OC)c(OC)c5)nc4c32)cc1 (stereo not drawn),2.05
23,Cc1ccc(C)c(NC(=S)N2CCN(CCO)CC2)c1,5.15
24,CC(C)c1ccc(C(N)=S)cc1,7.86
25,O=C(c1c(F)cccc1F)N1CCN(c2ncccn2)CC1,12.5
26,CCC(C)(C)c1ccc(OCCCC[n+]2cccc(C)c2C)c(C(C)(C)CC)c1.[Br-],-52.7
27,CNC(=O)c1ccccc1NC(=O)c1ccc(C)c(S(=O)(=O)N2CCCCC2)c1,-2.21

row,Structure (SMILES),"hERG current change (%, negative = inhibition) at 1uM [%]"
1,COc1ccc(CCNC(=O)/C=C/c2ccco2)cc1OC,5.95
2,N=c1c(C(=O)NCCc2ccccc2)cc2c(=O)n3ccccc3nc2n1Cc1ccco1,-67.5
3,Cc1nc2c(-c3ccccc3)c[nH]n2c(=O)c1Cc1ccccc1,13.3
4,O=C(NCCCN1CCOCC1)c1sc2cc(Cl)ccc2c1Cl,6.47
5,Cc1sc2ncnc(NCC(C)(C)N3CCOCC3)c2c1C,-63.6
6,CCOc1ccc(CCNC(=O)CCc2nnc3ccc(N4CCOCC4)nn23)cc1OCC,7.73
7,CCn1c(SCC(=O)c2cc(C)n(-c3ccc(C(=O)OC)cc3)c2C)nnc1-c1cccnc1,1.88
8,O=C1CN(c2ccccc2)C(=S)N1C(=O)c1ccccc1,13.5
9,COC(=O)C1=C(C(=O)OC)SC2(S1)C(C(=O)OC)=C(C(=O)OC)SC1=C2c2cccc(C)c2NC1(C)C,-79.1
10,O=C(CN1C(=O)CSc2ccccc21)N1CCc2ccccc21,9.93
11,Nc1c(-c2ccc(Cl)cc2)cnc2c(-c3ccccc3)cnn12,18.5
12,N#Cc1cc2[nH]c3ccccc3c2[n+](-c2ccc([N+](=O)[O-])cc2)c1N.[Cl-],-28.7
13,O=C(/C=C/c1cccc(F)c1)NC1CCN(Cc2ccccc2)CC1,-51.4
14,CC1CN(CCOc2ccc([N+](=O)[O-])cc2)CC(C)O1.O=C(O)C(=O)O (stereo not drawn),-13.6
15,COc1ccc(-c2cc(-c3cccs3)nc(OC)c2C#N)cc1OC,24.6
16,O=C(CCCOc1ccc(Cl)cc1)NC1CCCCC1,12.5
17,S=C(N/N=C/c1cccc2ccccc12)Nc1cccc(Cl)c1,11.3
18,Cc1cc(C(=O)N(C)CC2CCCN(CCc3ccc(F)cc3)C2)c(C)o1 (stereo not drawn),-71.6
19,COc1cc(NC(=O)c2ccc(F)cc2)c(OC)cc1NC(=O)CN1CCOCC1,3.57
20,O=C1N(Cc2cccc(Cl)c2)C[C@@H]2C[C@@H](c3cccc4ncccc34)N3CCC[C@@]123,-2.07
21,Cc1[nH]c(C)c(S(=O)(=O)NCCc2ccc(S(N)(=O)=O)cc2)c1C(=O)N1CCCC1,12.3
22,CC1CCCC(N2CCN(C(=O)c3ccc(F)cc3)CC2)C1 (stereo not drawn),-25
23,O=C(O)c1ccc(NCc2ccc3c(c2)OCO3)cc1,10.6
24,CN1CCN(c2ccc(NC(=O)c3cc4ccccc4o3)cc2)CC1,-14.8
25,CCCCNC(=S)Nc1ccc2nc3n(c(=O)c2c1)CCCCC3,-24.7
26,O=C(N/N=C/c1cc(Br)cs1)c1ccc2c(c1)OCCO2,9.48
27,CCN1CCN(c2cc(C)c3cc(NC(=S)N(CC)CC)ccc3n2)CC1,-8.83

# From article PMC4336329 (PLoS ONE, 2015)
